Our source for the inhibition values is PubChem BioAssay AID1274 (Emory University Molecular Libraries Screening Center, 2008).

The whole screen tested about 220,000 compounds, of which about 1,100 (0.5%) were called active.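 How the source made its calls: active means inhibition above about 30% (limit read from the data); inactive means the rest.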 For the sample, actives were picked, then their nearest neighbours and some compounds at random.

In this assay the target is Neutrophil cytosol factor 1 (Homo sapiens) (UniProt P14598). Nature of the assay: p47phox/p22phox peptide binding inhibitors, primary screen, biochemical, uHTS, NADPH oxidase regulatory subunit (AID 1274).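 Further: 0% = p47phox with labelled peptide and 100% = labelled peptide alone.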 Conditions: fluorescence polarization, 2 h, at 24.7 µM, hits give high values.
Sequence of Neutrophil cytosol factor 1 (Homo sapiens) (P14598 whole entry, looked up): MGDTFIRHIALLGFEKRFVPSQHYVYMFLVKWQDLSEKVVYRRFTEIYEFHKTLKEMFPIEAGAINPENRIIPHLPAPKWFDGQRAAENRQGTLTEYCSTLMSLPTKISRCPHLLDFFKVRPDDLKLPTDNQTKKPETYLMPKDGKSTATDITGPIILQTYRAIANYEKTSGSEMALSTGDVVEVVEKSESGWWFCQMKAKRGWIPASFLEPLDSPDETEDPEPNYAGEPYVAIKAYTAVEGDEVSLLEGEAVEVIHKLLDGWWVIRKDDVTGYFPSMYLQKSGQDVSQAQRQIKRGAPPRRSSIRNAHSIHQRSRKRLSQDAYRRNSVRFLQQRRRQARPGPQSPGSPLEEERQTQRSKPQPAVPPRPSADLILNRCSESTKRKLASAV
For `COc1cccc(-c2nc3cc(C)ccc3o2)c1`, the inhibition was -18% (inactive).

In the case of `Cn1cnnc1SCC(=O)Nc1ccc(N2CCOCC2)cc1`, the inhibition is 50% (active).

Turning to `O=c1[nH]c2ccccc2n2c(-c3ccccc3)nnc12`, the inhibition is 69.6% (active).

For the molecule `CCc1nc2sc(C(=O)O)c(N)c2c2c1CCCC2`, the inhibition was 3.39% (inactive).

Take `CCCc1c(C(=O)O)cnn1-c1ccc(Cl)cc1`: the inhibition was -1.8% (inactive).

For the molecule `COCCN(C(=O)C(C)C)c1nnc(-c2ccc(C(C)(C)C)cc2)s1`, the inhibition was -3.33% (inactive).

Turning to `CCc1nnc(NC(=O)c2c(O)c3c([nH]c2=O)CCCC3)s1`, the inhibition was -3.43% (inactive).

On to `O=C1/C(=C/c2cccs2)SC(=S)N1C1CCS(=O)(=O)C1` (stereo not drawn), for which the inhibition is 136% (active).

In the case of `O=C(CCN1C(=O)/C(=C/c2cccs2)SC1=S)NNC(=O)c1cccc(O)c1`, the inhibition was -143% (inactive).

As for `C[C@@H]1CC[C@]2(O[C@@H](CCO)C[C@H](O)[C@H]2O)O1`, the inhibition was 5.45% (inactive).

For the molecule `COCCCNC(=S)N1CCCC(c2nc3cc(C)c(C)cc3[nH]2)C1` (stereo not drawn), the inhibition is 33.6% (active).

Take `CS(=O)(=O)N1CCc2cc(C(=O)Nc3ccccc3)ccc21`: the inhibition was -4.32% (inactive).

`CCOC(=O)N1CCN(C(c2cccnc2)c2ccc3cccnc3c2O)CC1` (stereo not drawn): the inhibition is 6.02% (inactive).

With `COC(=O)CN1C(=O)N/C(=C/c2ccc(OC)c(C)c2OC)C1=O`, the inhibition was 5.97% (inactive).

Regarding `N#CC1=C(N)N(c2ccccc2)C2=C(C(=O)CCC2)C1c1ccccc1` (stereo not drawn), the inhibition was -23.4% (inactive).

In the case of `O=C(O)C1=C[C@H](c2cccs2)C[C@H](OCCCCO)O1`, the inhibition is -14.3% (inactive).

`COc1ccc(NC(=S)SC)cc1OC`: the inhibition was -0.91% (inactive).

For the molecule `O=c1ccnc(Nc2ccc(Cl)cc2)[nH]1`, the inhibition was -15.2% (inactive).

Regarding `Cc1cc(C)n2nc(SCC(N)=O)nc2n1`, the inhibition is -2.75% (inactive).

Regarding `COc1ccc(C2(CNC(=O)Cc3ccc(OC)c(OC)c3)CCCC2)cc1`, the inhibition was 10.1% (inactive).

Consider `COc1cc(C(F)(F)F)nc2c(Br)c(C(C)(C)C)nn12`, for which the inhibition is 7.7% (inactive).

On to `CC(=O)c1c(N)n(C)c(=O)n(C)c1=O`, for which the inhibition was -3.86% (inactive).

`Cc1cc(C)c2nc(SCCC#N)nc(C)c2c1`: the inhibition is 1.52% (inactive).

With `O=C(Nc1ccccc1N1CCOCC1)c1csc2c1CCCC2`, the inhibition was -2.28% (inactive).

As to `Cc1cc(C)n(Cc2cnc(N3CCOCC3)s2)n1`, the inhibition was -9.55% (inactive).

With `Cc1cccc(NC(=O)CSc2nnc(CCNC(=O)OC(C)(C)C)o2)c1C`, the inhibition is -4.83% (inactive).

Consider `Cc1ccc(S(=O)(=O)N(CC(=O)NN=C2CCN(C)CC2)c2ccc(F)cc2)cc1`, for which the inhibition is 37.2% (active).

As for `Cc1ccnc(N2CCC(C(=O)NC3CCCCCC3)CC2)n1`, the inhibition is -2.85% (inactive).
